Assay outcomes from PubChem BioAssay.
This is one part of a sample in which hits are shown more often than they occur.
Tgondii IFNg = T. gondii growth inhibition with IFN-gamma, primary screen, cell-based; Toxoplasma gondii growth in IFN-gamma-treated host cells; active compounds read low; activity change, negative = inhibition, % (test concentration not listed); actives 3.8% (n = 69,000); AID 1259416, 2018; in the data active means activity change below about -70%, passing the limit was not always enough;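 further: host cells are HeLa cells infected with Toxoplasma gondii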
* = called active by the depositor; i = inactive; ! = repeats disagree.

SMILES	Tgondii IFNg
Cc1ccc(Nc2nc(C(=O)NCc3ccc(N(C)C)cc3)nc3ccccc23)cc1	2.3
O=Nc1c(-c2c(O)[nH]c3cc(Br)ccc23)[nH]c2ccccc12	-91.9*
COc1ccc(-c2ccc([C@H]3[C@H](C#N)N(C(=O)NC(C)C)[C@H]3CO)cc2)cc1	-54.8
CC(C)N(C)CC1CN(c2ncccn2)Cc2nccn2C1 (stereo unspecified)	0.1
O=C1CCC2C(CCN2Cc2cccs2)N1CCN1CCCC1 (stereo unspecified)	-4.6
Cn1cnc2cc(C(=O)Nc3ccc4c(c3)nc(C(F)(F)F)n4C)ccc21	-27.0
Cc1c(C(=O)N2CCCC3(CC2)CN(C)C(=O)O3)n(C)c2c(C)cccc12 (stereo unspecified)	-3.3
COc1ccc(NC(=O)c2nnn(Cc3nc(-c4ccc(OC(C)C)cc4)oc3C)c2C)c(OC)c1	-37.7
COc1ccc(-c2cc3c(=O)n(Cc4nc(-c5ccccc5)oc4C)ccn3n2)cc1	46.2
Cc1ccc(S(=O)(=O)N(C)C[C@@H]2Oc3cc(C#CC4CCCC4)ccc3S(=O)(=O)N([C@@H](C)CO)C[C@H]2C)cc1	-109.5*
CN(C)C(=O)C[C@]12COC[C@H]1CN(CCOCc1ccccc1)C2	86.6
OC(c1cc(C(F)(F)F)nc2c(C(F)(F)F)cccc12)C1CCCCN1 (stereo unspecified)	-80.2*
Cc1cccc(-c2nc(Cn3nnc(C(=O)NCc4ccc(C(C)C)cc4)c3C)c(C)o2)c1	-89.4*
O=C1Cc2c([nH]c3ccc(Br)cc23)-c2ccccc2N1	2.7
COc1ccc(OC)c(CNC(=O)Cn2ncc3c(N4CCCCC4)ncnc32)c1	-23.9
COc1ccc(-c2nccn2Cc2ccon2)c(OC)c1	34.1
CC(C)ON([C@@H](C(=O)NO)C(C)C)S(=O)(=O)c1ccc(-c2ccccc2)cc1	-75.2*
COC(=O)c1c(NCCN2CCC(C)CC2)c2cccc(Cl)c2[nH]c1=O	19.1
Nc1nnc(-c2cccc(Cl)c2Cl)c(N)n1	1.8
Clc1ccc(-c2nc(N3CCOCC3)ncc2-c2ncc[nH]2)cc1	-60.3
Cc1cccc(N2CCN(C(=O)c3csc(-c4ccc(N5CCCC5)nc4)n3)CC2)c1	-5.7
CC(C)(C)CC(C)(C)NC(=O)C(Sc1ccccc1N)c1ccccc1 (stereo unspecified)	-88.3*
O=C(COC(=O)CN1C(=O)C(=O)c2ccccc21)Nc1nc2c(s1)CCCC2	-9.6
CCOc1ccccc1NC(=O)c1nnn(Cc2nc(-c3ccc(Cl)cc3)oc2C)c1C	5.2
COc1ccc(Cn2ccc3ccc(C(=O)NO)cc32)cc1	-0.1
SMILES	Tgondii IFNg
O=C(Cn1ncc2c(N3CCCCCC3)ncnc21)NCc1cccc(Br)c1	-22.6
CC(=O)Nc1cccc(-c2ccccc2-c2nnc(C)s2)c1	-23.2
CS(=O)(=O)N1C[C@H]2COC[C@@H](CC(=O)N3CCCC3)[C@H]2C1	-44.2
Cn1cc(-c2cc3n(n2)CCC(=O)N3CC(=O)NCCCN2CCCC2=O)c2ccccc21	50.6
COc1ccc(NS(=O)(=O)c2cc3c4c(c2)CCN4C(=O)CC3)cc1	-15.3
CC(=O)O[C@H]1C(=O)[C@@]2(C)C([C@H](OC(=O)c3ccccc3)[C@]3(O)C[C@H](OC(=O)[C@H](O)[C@@H](NC(=O)c4ccccc4)c4ccccc4)C(C)=C1C3(C)C)[C@]1(OC(C)=O)CO[C@@H]1C[C@@H]2O (stereo partly specified)	-79.2*
CCNC(=O)c1ccc(N2CCN(Cc3ccc4c(c3)OCCO4)CC2)nc1	-2.8
CCC1CN(Cc2csc(C(=O)OC)c2)CCN1C(C)C (stereo unspecified)	7.8
Cn1nc(CN2CCCCC2)c2c1CN(C(=O)c1cccc(C#N)c1)C2	3.4
COc1ccc(CN2CCN(C3CCCC3)C(=O)C2)cc1Cc1c(C)n[nH]c1C	-8.1
CCCN1C(=O)CCc2cc(NC(=O)c3ccc(Cl)s3)ccc21	-89.7*
COc1ccc2c(c1)CCC1C2CC[C@@]2(C)C1CC[C@@H]2O (stereo partly specified)	-45.6
COCCOC(=O)C1=C(C)NC(C)=C(C(=O)OC(C)C)C1c1cccc([N+](=O)[O-])c1 (stereo unspecified)	6.9
CC1=N[C@]2(CC[C@@H]3CN(C(=O)NCC4CCCCC4)C[C@H]32)C(=O)N1CC(C)C	3.2
COc1ccc(Cl)cc1S(=O)(=O)N1CCC2(CC1)Nc1cc(C)ccc1-n1cccc12	3.4
CN(C)CC1(O)CCCN(Cc2ccccc2OCC(=O)O)CC1 (stereo unspecified)	-12.7
CCOC(=O)CSc1nnc(Cc2ccc(Cl)cc2)c(=O)[nH]1	18.4
COCCN1C(=O)CCc2cc(NC(=O)COc3ccc(F)cc3)ccc21	-0.7
Cc1cccc(-c2nc(Cn3nnc(C(=O)NCc4ccc5c(c4)OCO5)c3C)c(C)o2)c1	-95.2*
CC(C)NC(=O)N1Cc2cc(C(=O)NC3CCC3)nc(-c3cccc(-c4cncnc4)c3)c2[C@@H]1CCO	4.9
Cc1cc(-c2ccc3c(c2)OCCO3)cnc1N	75.2
Cc1ccc(-c2nc(CSc3nc4c(=O)[nH]cnc4n3C)c(C)o2)cc1	-5.4
CCCc1ccc(S(=O)(=O)N2CCC(C(=O)NCCc3csc(-c4ccccc4)n3)CC2)cc1	-52.0
CC(C)(C)c1ccc(S(=O)(=O)N2CCc3nc(-c4ccccc4)sc3C2)cc1	8.0
CC1CCCCN1C(=O)c1cc(-c2cnc(-c3ccccc3)nc2)cn1C (stereo unspecified)	i
SMILES	Tgondii IFNg
CCCC#Cc1ccc2c(c1)O[C@H](CN(C)Cc1ccccn1)[C@@H](C)CN([C@H](C)CO)S2(=O)=O	-28.6
c1ccc(-c2csc3ncnc(NCC4CCCO4)c23)cc1 (stereo unspecified)	-60.0
Cc1oc(-c2ccc(C(=O)NCC3COCCO3)cc2)nc1CN1CCN(c2ccccc2)CC1 (stereo unspecified)	6.9
COCCOC(=O)C1=C(C)NC(C)=C(C(=O)OC/C=C/c2ccccc2)C1c1cccc([N+](=O)[O-])c1 (stereo unspecified)	-72.6*!
CO[C@H]1CN(C)C(=O)c2cc(NC(=O)c3cnccn3)ccc2OC[C@@H](C)NC[C@H]1C	110.3
O=S(=O)(Nc1nc(-c2ccc(F)c(F)c2)cs1)c1cccs1	171.0
COCCNC(=O)c1ccc(-c2nc(CN3CCc4ccccc43)c(C)o2)cc1	160.0
CC(C)NC(=O)CN(c1ccc2c(c1)OCO2)S(C)(=O)=O	37.9
COc1ccc(-c2cc3c(=O)n(Cc4nc(-c5ccc(OC(C)C)cc5)oc4C)ccn3n2)cc1OC	-91.8*
NCC1CN(Cc2cn(CCC(N)=O)c3ccccc23)CCO1 (stereo unspecified)	-3.0
CN1CCC(N2CCN(C(=O)C3CCN(c4cnc5nccnc5c4)CC3)CC2)CC1	36.7
Fc1ccccc1-n1cc(-c2ccnc(NCc3ccon3)n2)cn1	-76.0*
CN(Cc1cccc2ncccc12)C(=O)c1cccc(C2CCNC2)c1 (stereo unspecified)	4.3
CC(c1cccs1)N(C)C(=O)CCCS(N)(=O)=O (stereo unspecified)	-4.2
O=C(Nc1ccccc1)Nc1ccc(-n2ccc(C(F)(F)F)n2)cc1	-80.9*
CCOc1ccc(CCNC(=O)c2nc(N3CCC(C)CC3)c3ccccc3n2)cc1OCC	-98.3*
Cc1ccc(-c2cc(C(=O)O)nn2C)cc1	20.7
Cc1cccc(-c2noc(CCC(=O)N3CCCN4CCC[C@H]4C3)n2)c1	18.4
CCc1nc(NC(=O)NCCc2nc(-c3ccccc3)cs2)nn1C	1.8
CC1(C)C2CC[C@]3(C)[C@H](C(=O)C=C4[C@@H]5C[C@@](C)(C(=O)O)CC[C@]5(C)CC[C@]43C)[C@@]2(C)CC[C@@H]1OC(=O)CCC(=O)O (stereo partly specified)	18.3
